# From PubChem BioAssay (NCATS)
# A number with no mark means an inactive call. For some of these results: Measured potencies and affinities stand elsewhere. The source made the active and inactive calls. The rule behind the calls is not given here.
# Legend:
# [1] = Ebola virus entry assay, green fluorescence channel
# [2] = Ebola virus entry assay, blue channel fluorescence
# [3] = Ebola virus entry assay, ratio channel
# [4] = Ebola virus entry assay, reporter ratio channel; Channel type: primary
# Throughout, for efficacy: 0% is about no effect.
Compound,efficacy [1],AC50 [2],AC50 [3],AC50 [4],outcome [3],outcome [2],outcome [4]
O=C(CCCN1CCC(O)(c2cccc(C(F)(F)F)c2)CC1)c1ccc(F)cc1,61.9%,25.1 µM (active),20 µM (active),20 µM (active),,,
C[C@]12CCC(=O)C=C1C=C[C@@H]1[C@@H]2CC[C@@]2(C)[C@H]1CC[C@@]21CCC(=O)O1,123%,39.8 µM (active),,39.8 µM (active),inactive,,
CN1CCN(C2=Nc3cc(F)ccc3Cc3ccccc32)CC1,49.4%,22.4 µM (active),31.6 µM (active),31.6 µM (active),,,
O=C(CN1CCN(Cc2ccc3c(c2)OCO3)CC1)N1c2ccccc2Sc2ccccc21,86.4%,39.8 µM (active),25.1 µM (active),25.1 µM (active),,,
CCCCNc1ccc(C(=O)OCCN(C)C)cc1,66.1%,20 µM (active),28.2 µM (active),28.2 µM (active),,,
CN1CCN(C2=Nc3ccccc3Sc3ccc(Cl)cc32)CC1,66%,39.8 µM (active),,39.8 µM (active),inactive,,
NC(=O)C1(N2CCCCC2)CCN(CCCN2c3ccccc3CCc3ccc(Cl)cc32)CC1,-222%,3.98 µM (active),3.55 µM (active),3.55 µM (active),,,
C[C@@H]1C[C@H]2[C@@H]3C[C@H](F)C4=CC(=O)C(Cl)=C[C@]4(C)[C@@]3(F)[C@@H](O)C[C@]2(C)[C@@]1(O)C(=O)CO,76%,39.8 µM (active),,39.8 µM (active),inactive,,
CCCCCCCCCCCC[N+](C)(C)Cc1ccccc1,-253%,22.4 µM (active),2.51 µM (active),2.51 µM (active),,,
CCCCNc1ccc(C(=O)OCCN(CC)CC)cc1,87.1%,39.8 µM (active),22.4 µM (active),22.4 µM (active),,,
Cc1c(C(=O)NN2CCCCC2)nn(-c2ccc(Cl)cc2Cl)c1-c1ccc(Cl)cc1,55.3%,14.1 µM (active),11.2 µM (active),11.2 µM (active),,,
COC(=O)[C@H]1[C@H]2C[C@@H]3c4[nH]c5cc(OC)ccc5c4CCN3C[C@H]2C[C@@H](OC(=O)COc2ccc(OC)cc2)[C@@H]1OC,21%,22.4 µM (active),25.1 µM (active),25.1 µM (active),,,
COc1ccc(CCN2CCC(Nc3nc4ccccc4n3Cc3ccc(F)cc3)CC2)cc1,-220%,5.01 µM (active),2.82 µM (active),2.82 µM (active),,,
C#CCN(C)CCCOc1ccc(Cl)cc1Cl,-19.7%,39.8 µM (active),,39.8 µM (active),inactive,,
Oc1c(Cl)cc(Cl)c2cccnc12,73.4%,39.8 µM (active),,39.8 µM (active),inactive,,
c1ccc(-c2ccc(C(c3ccccc3)n3ccnc3)cc2)cc1 (stereo not drawn),98.3%,12.6 µM (active),14.1 µM (active),14.1 µM (active),,,
COC(=O)C1=C(C)NC(C)=C(C(=O)OC(C)(C)CN(C)CCC(c2ccccc2)c2ccccc2)C1c1cccc([N+](=O)[O-])c1 (stereo not drawn),39.5%,14.1 µM (active),12.6 µM (active),12.6 µM (active),,,
CCN(CCCCOC(=O)c1ccc(OC)c(OC)c1)C(C)Cc1ccc(OC)cc1 (stereo not drawn),112%,20 µM (active),15.8 µM (active),15.8 µM (active),,,
CN(C)CCCSc1ccccc1NC(=O)/C=C/c1ccccc1,79.5%,15.8 µM (active),12.6 µM (active),12.6 µM (active),,,
CCCCCN=C(N)N/N=C/c1c[nH]c2ccc(OC)cc12,-150%,3.98 µM (active),3.16 µM (active),3.16 µM (active),,,
CC[n+]1c(-c2ccccc2)c2cc(N)ccc2c2ccc(N)cc21,67.8%,28.2 µM (active),14.1 µM (active),14.1 µM (active),,,
CCN(CC)CCCC(C)Nc1c2ccc(Cl)cc2nc2ccc(OC)cc12 (stereo not drawn),40.6%,25.1 µM (active),25.1 µM (active),25.1 µM (active),,,
CCN(CC)CCOC(=O)C1(c2ccccc2)CCCC1,69.1%,28.2 µM (active),20 µM (active),20 µM (active),,,
CCCN(CCC)C(=O)C(CCC(=O)OCCCN1CCN(CCOC(=O)Cc2c(C)n(C(=O)c3ccc(Cl)cc3)c3ccc(OC)cc23)CC1)NC(=O)c1ccccc1 (stereo not drawn),156%,6.31 µM (active),5.62 µM (active),5.62 µM (active),,,
COCC(=O)O[C@]1(CCN(C)CCCc2nc3ccccc3[nH]2)CCc2cc(F)ccc2[C@@H]1C(C)C,-180%,2.24 µM (active),2.24 µM (active),2.24 µM (active),,,
COC1=C(OC)C(=O)C(CCCCCCCCCCO)=C(C)C1=O,52%,,,,inactive,inactive,inactive

Compound,efficacy [1],AC50 [2],AC50 [3],AC50 [4],outcome [3],outcome [2],outcome [4]
CCN(CC)CCOc1ccc(C(O)(Cc2ccc(Cl)cc2)c2ccc(C)cc2)cc1 (stereo not drawn),-145%,2.51 µM (active),1.78 µM (active),1.78 µM (active),,,
CCCCNc1c(C(=O)OCC)c(C)nc2c1cnn2CC,-35%,25.1 µM (active),22.4 µM (active),22.4 µM (active),,,
COc1ccc2c(c1)c(CC(=O)OCC(=O)O)c(C)n2C(=O)c1ccc(Cl)cc1,44.7%,,,,inactive,inactive,inactive
C[C@H]1C[C@H]2[C@@H]3CCC4=CC(=O)C=C[C@]4(C)[C@@]3(Cl)[C@@H](O)C[C@]2(C)[C@@]1(O)C(=O)CO,103%,25.1 µM (active),20 µM (active),20 µM (active),,,
CC1=C(C)C(=O)C(C(CCCCCC(=O)O)c2ccccc2)=C(C)C1=O (stereo not drawn),61.1%,,,,inactive,inactive,inactive
COc1cccc2c1C(=O)c1c(O)c3c(c(O)c1C2=O)C[C@@](O)(C(C)=O)C[C@@H]3O[C@H]1C[C@H](N)[C@H](O)[C@H](C)O1,54.5%,5.01 µM (active),5.01 µM (active),5.01 µM (active),,,
Clc1ccc(C(Cn2ccnc2)OCc2c(Cl)cccc2Cl)c(Cl)c1 (stereo not drawn),-112%,14.1 µM (active),8.91 µM (active),8.91 µM (active),,,
CCOc1ccc(Cc2nccc3cc(OCC)c(OCC)cc23)cc1OCC,94.1%,39.8 µM (active),,39.8 µM (active),inactive,,
CN1CCC(N(Cc2cccs2)c2ccccc2)CC1,53.5%,3.55 µM (active),3.16 µM (active),3.16 µM (active),,,
O=C(CCCN1CCN(c2ccc(F)cc2)CC1)NC1c2ccccc2CSc2ccccc21 (stereo not drawn),64.4%,8.91 µM (active),7.08 µM (active),7.08 µM (active),,,
Cc1ccc2c(c1)c1c3n2CCNC3CCC1 (stereo not drawn),68.3%,28.2 µM (active),28.2 µM (active),28.2 µM (active),,,
OC(C#CCN1CCCC1)(c1ccccc1)c1ccccc1,80.1%,39.8 µM (active),,35.5 µM (active),inactive,,
O=C1C(c2[nH]c3ccccc3c2O)=Nc2ccccc21,51.6%,,,,inactive,inactive,inactive
COc1cc(N)c(Cl)cc1C(=O)NC1CCN(CCCOc2ccc(F)cc2)CC1OC (stereo not drawn),45%,25.1 µM (active),15.8 µM (active),15.8 µM (active),,,
NCc1ccccc1Sc1ccccc1CO,118%,39.8 µM (active),20 µM (active),20 µM (active),,,
CCNC(=O)N1CCN(CCCC(c2ccc(F)cc2)c2ccc(F)cc2)CC1,111%,12.6 µM (active),11.2 µM (active),11.2 µM (active),,,
COc1ccccc1N1CCN(CC(O)COc2cccc3ccccc23)CC1 (stereo not drawn),-101%,28.2 µM (active),12.6 µM (active),12.6 µM (active),,,
COc1ccc(-c2cc(C(F)F)nn2-c2ccc(S(N)(=O)=O)cc2)cc1F,77%,25.1 µM (active),14.1 µM (active),14.1 µM (active),,,
CCOC(=O)C1=C(C)NC(C)=C(C(=O)OCC)C1c1ccccc1/C=C/C(=O)OC(C)(C)C,50%,,,,inactive,inactive,inactive
Cc1nc(C2CCCCC2)c(-c2ccc(S(N)(=O)=O)c(F)c2)o1,44.4%,39.8 µM (active),31.6 µM (active),31.6 µM (active),,,
CN1CCC(Nc2ncc3ncnc(Nc4ccc(F)c(Cl)c4)c3n2)CC1,97.2%,,,,inactive,inactive,inactive
COC(=O)C1=C(C)NC(C)=C(C(=O)OCCCN2CCC(c3ccccc3)(c3ccccc3)CC2)C1c1cccc([N+](=O)[O-])c1 (stereo not drawn),-179%,2.82 µM (active),2.51 µM (active),2.51 µM (active),,,
O=C(c1cc(O)c(O)c(O)c1)c1ccc(O)c(O)c1O,38.9%,1.78 µM (active),1.78 µM (active),1.78 µM (active),,,
O=c1[nH]c2ccccc2n1CCCN1CCN(C(c2ccccc2)c2ccccc2)CC1,-120%,12.6 µM (active),3.98 µM (active),3.98 µM (active),,,
CC(=O)O[C@]1(C(C)=O)CC[C@H]2[C@@H]3C=C(Cl)C4=CC(=O)CC[C@]4(C)[C@H]3CC[C@@]21C,83.2%,28.2 µM (active),28.2 µM (active),28.2 µM (active),,,
OC(CCN1CCCCC1)(c1ccccc1)c1ccccc1,36.7%,31.6 µM (active),28.2 µM (active),28.2 µM (active),,,
